This is part of a sample that, as a whole, favours compounds with a hit. Of some 83,000 tested, about 20% had one in any assay.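 Single-concentration screen, 48 h exposure, 96-well plates. Endpoint: percent growth. Below 10 = active.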 Values without a mark were called inactive. Active and inactive are the calls of the source.

The test system of this test is NCI-H522 lung. In words: NCI-60 one-dose screen, 48 h (100 = growth as untreated, 0 = no growth, -100 = all killed). The conditions noted are these: 10 µM unless noted.
As to `COc1ccc(OC)c(/C=N/Nc2ncnc3c2c(C)nn3C)c1`, the growth is 93.8%.

As to `Cc1c[n+](Cc2ccc3ccccc3c2)cn1Cc1ccc2ccccc2c1`, the growth is -17.9% (active).

On to `COc1cc(OC)c(/C=C/C(=O)c2c(OC)cccc2OC)c(OC)c1`, for which the growth was -22.7% (active).

Regarding `COC(=O)c1c(C)nc(C)c2c1C(=O)C(Br)=C(NCc1ccccc1)C2=O`, the growth is 22%.

With `CCNCCNc1cc(-c2ccc(C(F)(F)F)cc2)c(C#N)c2nc3ccccc3n12`, the growth is -69% (active).

As to `CSc1nc2ccccc2cc1/C=[N+](\[O-])c1ccccc1`, the growth is 82.4%.

With `CC(=O)Oc1ccc(N2C(=O)C(Cl)=C(Nc3cccc(C(F)(F)F)c3)C2=O)cc1`, the growth was 86%.

Take `CC(=O)Oc1ccc(C)cc1C`: the growth is 101%.

Turning to `O=C(Nc1ccc(Oc2cccc(Cl)c2)c(Cl)c1)c1cnccn1`, the growth is 12.5%.

For the compound `CCC(=O)Oc1ccc(-c2ccccc2)cc1Br`, the growth is 108%.

Take `CCN(CC)CC(O)COc1c(Br)c(Br)c(Br)c2c1OC(C)(C)C2` (stereo not given): the growth is 145%.

For the compound `Fc1cc2c(cc1Cl)N(c1ncnc3ccc(-c4ccc5n[nH]nc5c4)cc13)CC2`, the growth was 67.3%.

For the compound `Nc1c(C(=O)Nc2ccncc2)sc2nc3c(cc12)C(O)CCC3` (stereo not given), the growth was 78.8%.

Regarding `CCOC(=O)c1cc2c(n1Cc1cc(OC)c(OC)c(OC)c1)-c1nc(N)sc1CCC2`, the growth is 7.85% (active).

For the compound `Cc1ccc(Nn2c(SCC(=O)Nc3nc(-c4ccccc4)cs3)nc(C)c2C)cc1`, the growth was 49.7%.

As for `O=C(NCc1ccc(Cl)cc1Cl)C1CCC(=O)N1c1cccs1` (stereo not given), the growth was 76.8%.

As to `COc1cc(C2c3cc(OC(C)=O)c(OC)cc3CC3C(=O)OCC32)ccc1OC(C)=O` (stereo not given), the growth was 105%.

As for `CCOC(=O)c1ccc(NC(=O)c2nc(-c3cc(OC)c(OC)c(OC)c3)n(-c3ccc(Cl)cc3)n2)cc1`, the growth was 67.2%.

On to `Cc1nc2sc(C(=O)Nc3cccc(Br)c3)c(N)c2cc1C(O)c1ccccc1` (stereo not given), for which the growth was 9.66% (active).

Turning to `OB1OCc2cc(/C=C/c3cccc(C(F)(F)F)c3)ccc21`, the growth was 3.78% (active).

`COC(=O)[C@@H](CCCCNC(=O)[C@]12CCC(C)(C)C[C@@H]1C1=CC[C@@H]3[C@@]4(C)C/C(=C/c5ccco5)C(=O)C(C)(C)[C@@H]4CC[C@@]3(C)[C@]1(C)CC2)NC(=O)[C@]12CCC(C)(C)C[C@@H]1C1=CC[C@@H]3[C@@]4(C)C/C(=C/c5ccco5)C(=O)C(C)(C)[C@@H]4CC[C@@]3(C)[C@]1(C)CC2`: the growth is 94.1%.

For `COc1c(C(=O)Nc2ccc(C)c(Br)c2)ccc2ccccc12`, the growth is 85%.

In the case of `COC(=O)CC[C@@H]1O[C@@H](c2cccc(C(F)(F)F)c2)[C@@H](O)[C@H]1O`, the growth was 98.6%.

On to `COc1ccc(/C=C(\C#N)n2nnc3cc(F)c(F)cc32)cc1`, for which the growth was 12.7%.

`CCCC/C(CC)=N\NS(=O)(=O)c1ccc([N+](=O)[O-])cc1`: the growth is 90.9%.

As to `CCC(C(=O)[C@@H](C)[C@@H](O)[C@H](C)[C@@H]1O[C@@H]([C@@H](CC)C(=O)ONC(=O)c2ccccc2)CC[C@@H]1C)[C@H]1O[C@]2(C=CC(=O)[C@]3(CC[C@@](C)([C@H]4CC[C@](O)(CC)[C@H](C)O4)O3)O2)[C@H](C)C[C@@H]1C` (stereo not given in full), the growth is -25.9% (active).

On to `COC(=O)[C@]12CCC(C)(C)C[C@H]1[C@H]1/C(=N/OCCc3nn[nH]n3)C[C@@H]3[C@@]4(C)CC[C@H](OC(C)=O)C(C)(C)[C@@H]4CC[C@@]3(C)[C@]1(C)CC2`, for which the growth was 38.3%.

In the case of `N#CC(C#N)N=Nc1ccc(Br)cc1`, the growth was 7.59% (active).

For `CCOC(=O)NC(C)C`, the growth is 99.3%.

With `CCCNC(=O)Nc1ccc2cc3ccc(NC(=O)NCCC)cc3nc2c1`, the growth was 79%.

On to `C=CCN=c1sc2c(n1NC(=O)c1cc3ccc1CCc1ccc(cc1)CC3)C(=O)c1ccccc1C2=O`, for which the growth was -20.2% (active).

For the compound `Cc1ccc2c(n1)C(=O)C(Br)=C(CC(C)C)C2=O`, the growth was 67.7%.

For `CC(C)COc1nc2c(c(=O)n(C)c(=O)n2C)n1C`, the growth was 101%.

For the compound `Cc1ccccc1/C=C/C(=O)c1cccc(OCCCCOc2cccc(C(=O)/C=C/c3ccccc3C)c2)c1`, the growth is 85.8%.

In the case of `COc1ccc2cc1Oc1ccc(cc1)C[C@H]1c3c(cc4c(c3Oc3cc5c(cc3OC)CCN(C)[C@@H]5C2)OCO4)CCN1C`, the growth is -18.8% (active).

For `CCOC(=O)c1csc(NC(=O)COc2ccc(/C=C3\Oc4ccccc4C3=O)cc2)n1`, the growth was 55.1%.

Consider `CC(C)C1=NOC(=O)C1=Cc1cn(-c2ccccc2)nc1-c1ccc(F)cc1`, for which the growth is 66.5%.

On to `CCOC(=O)C/C(=N\Nc1cc(=O)[nH]c2ccc(Br)cc12)C(=O)OCC`, for which the growth is 95.2%.

With `Cc1cc(=O)n(C(=O)Nc2ccccc2Cl)c2cc(O)ccc12`, the growth was 95.2%.

As to `CSc1nnc(-c2cc3c([nH]c4ccccc43)c(-c3cccc(O)c3)n2)n1-c1ccccc1`, the growth was -15% (active).

(Values after PubChem BioAssay (NCI).)
